The target of experiment [1] is Rap guanine nucleotide exchange factor 3 (Homo sapiens) (UniProt O95398). The experiment is described as follows: Confirmatory qHTS for antagonist of cAMP-regulated guanine nucleotide exchange factor 3 (EPAC1) (AID 1645880).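 Note: plate controls were DMSO only for no effect and full effect of the ATA control for full effect; nearly all actives have a fitted effect of over 55% in size.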 The procedure, abridged: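 Released BODIPY-GDP fluoresces less than Rap1-bound BODIPY-GDP; the signal is followed at 480/540 nm at 5-min intervals over 30 min, after 5 min at room temperature. Reactions contain 100 nM EPAC1, 250 nM RAP1B-BODIPY-GDP and 50 uM GDP; results are normalized to ATA and DMSO.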
Sequence of Rap guanine nucleotide exchange factor 3 (Homo sapiens) (O95398 whole entry, looked up): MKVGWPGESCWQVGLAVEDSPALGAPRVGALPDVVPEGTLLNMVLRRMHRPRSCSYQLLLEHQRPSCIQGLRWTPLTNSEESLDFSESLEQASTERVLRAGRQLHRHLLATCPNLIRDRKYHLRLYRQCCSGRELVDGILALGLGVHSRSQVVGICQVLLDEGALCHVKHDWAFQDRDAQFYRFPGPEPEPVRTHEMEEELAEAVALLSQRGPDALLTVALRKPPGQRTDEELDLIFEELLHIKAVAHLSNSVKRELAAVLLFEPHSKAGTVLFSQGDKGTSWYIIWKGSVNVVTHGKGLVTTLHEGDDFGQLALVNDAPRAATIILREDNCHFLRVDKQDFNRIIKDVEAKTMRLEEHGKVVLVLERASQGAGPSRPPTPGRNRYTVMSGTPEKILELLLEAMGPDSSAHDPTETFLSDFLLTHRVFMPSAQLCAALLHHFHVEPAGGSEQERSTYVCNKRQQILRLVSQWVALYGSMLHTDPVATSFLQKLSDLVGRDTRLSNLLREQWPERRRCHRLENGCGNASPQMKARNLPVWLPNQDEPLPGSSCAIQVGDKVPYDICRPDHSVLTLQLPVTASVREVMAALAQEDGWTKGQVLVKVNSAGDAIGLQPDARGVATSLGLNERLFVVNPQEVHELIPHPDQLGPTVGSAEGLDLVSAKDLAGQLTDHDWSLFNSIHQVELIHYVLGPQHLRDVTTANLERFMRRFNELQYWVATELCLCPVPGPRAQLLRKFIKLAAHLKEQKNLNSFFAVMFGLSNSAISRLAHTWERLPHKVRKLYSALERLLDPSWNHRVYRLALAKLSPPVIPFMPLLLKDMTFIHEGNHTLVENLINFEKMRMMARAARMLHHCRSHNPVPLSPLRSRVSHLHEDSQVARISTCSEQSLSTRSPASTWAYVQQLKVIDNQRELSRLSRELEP
Background: Quantitative high-throughput screening tests each substance at several concentrations.

The target is the same in experiment [2]. The experiment is described as follows: Confirmatory qHTS for agonist of cAMP-regulated guanine nucleotide exchange factor 3 (EPAC1) (AID 1645881).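 Note: EPAC1 catalysed release of BODIPY-GDP from Rap1B seen as fluorescence loss; 100% = effect of cAMP agonist control; nearly all actives have a fitted effect of over 75% in size.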
For experiment [3], the target named is Rap guanine nucleotide exchange factor 4 (Homo sapiens) (UniProt Q8WZA2). The experiment is described as follows: Confirmatory qHTS for agonist of cAMP-regulated guanine nucleotide exchange factor 4 (EPAC2) (AID 1645884).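 Note: nucleotide exchange releases bodipy-GDP from Rap1 and this lowers its fluorescence; % is set by controls: 0 for no effect and ±100 for the full control effect; nearly all actives have a fitted effect of over 65% in size.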
Sequence of Rap guanine nucleotide exchange factor 4 (Homo sapiens) (Q8WZA2 whole entry, looked up): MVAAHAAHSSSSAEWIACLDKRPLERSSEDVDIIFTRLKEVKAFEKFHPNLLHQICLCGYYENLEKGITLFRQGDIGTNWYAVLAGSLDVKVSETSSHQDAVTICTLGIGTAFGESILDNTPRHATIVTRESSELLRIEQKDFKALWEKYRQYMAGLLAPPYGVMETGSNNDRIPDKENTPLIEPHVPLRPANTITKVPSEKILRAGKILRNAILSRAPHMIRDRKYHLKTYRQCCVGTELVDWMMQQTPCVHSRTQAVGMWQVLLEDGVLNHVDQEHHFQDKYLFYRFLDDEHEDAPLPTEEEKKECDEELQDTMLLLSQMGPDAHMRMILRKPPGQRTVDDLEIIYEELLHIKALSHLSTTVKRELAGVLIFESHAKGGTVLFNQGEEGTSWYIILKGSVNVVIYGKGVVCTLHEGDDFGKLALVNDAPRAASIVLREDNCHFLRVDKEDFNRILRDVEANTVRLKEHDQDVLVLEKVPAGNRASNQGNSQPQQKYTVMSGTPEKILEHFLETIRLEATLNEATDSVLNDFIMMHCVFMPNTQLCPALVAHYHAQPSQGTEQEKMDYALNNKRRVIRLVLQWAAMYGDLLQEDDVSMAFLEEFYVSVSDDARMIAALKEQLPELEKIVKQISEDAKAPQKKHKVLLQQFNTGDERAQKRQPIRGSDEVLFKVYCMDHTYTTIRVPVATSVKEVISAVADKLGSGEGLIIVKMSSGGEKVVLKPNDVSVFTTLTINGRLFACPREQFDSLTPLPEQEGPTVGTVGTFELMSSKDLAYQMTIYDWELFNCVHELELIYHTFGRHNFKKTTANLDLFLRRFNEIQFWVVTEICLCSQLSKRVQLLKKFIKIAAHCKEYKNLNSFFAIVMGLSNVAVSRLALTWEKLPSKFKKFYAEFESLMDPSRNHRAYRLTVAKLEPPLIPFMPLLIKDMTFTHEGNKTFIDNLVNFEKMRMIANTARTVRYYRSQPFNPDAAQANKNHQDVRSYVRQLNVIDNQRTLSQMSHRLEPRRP
Experiment [4] has the same target. The experiment is described as follows: Confirmatory qHTS for antagonist of cAMP-regulated guanine nucleotide exchange factor 4 (EPAC2) (AID 1645885). Note: nearly all actives have a fitted effect of over 25% in size. Note: potency is the fitted concentration of half-maximal effect.
Experiment [5] can be described thus: NCATS anti-infectives library activity on HEK293 viability as a counter-qHTS vs the C. elegans viability qHTS (AID 1745854). Note: % is set by controls: 0 for no effect and ±100 for the full control effect. The method in brief:
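CellTiter-Glo luminescence, read on a CCD imager, scored viability of HEK293 cells after 24 hr compound exposure at 37C. Library tested in several concentrations, 1:5 steps, up to 41.7 uM; digitonin served as control.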

Experiment [6] is described as follows: Primary qHTS for small molecule stabilizers of the endoplasmic reticulum resident proteome: Secreted ER Calcium Modulated Protein (SERCaMP) assay (AID 1508630). Note: % is set by controls: 0 for no effect and ±100 for the full control effect. The procedure, abridged:
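The SH-SY5Y reporter protocol was run at 3 concentrations up to 38.3 uM (primary) or 11 concentrations (follow-up): 16 h compound, 100 nM thapsigargin for 4 h, then extracellular luciferase luminescence.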

A short description of experiment [7]: A High-Content qHTS Against Drug Library for the Identification of Small Molecules that Inhibit DYT1 Early Onset Primary Dystonia-Associated Cell Pathology (AID 1645839; calls by dose curve). The procedure, abridged:
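High-content imaging quantified EGFP-TorsinA mislocalization in HEK293-derived cells inducibly expressing DYT1 mutant torsinA, after 48 h exposure to compound given together with tetracycline induction. Cell count served as a toxicity channel alongside %pathology.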

Experiment [8] addresses Cytochrome P450 2D6 (Homo sapiens) (UniProt P10635). The experiment is described as follows: Cytochrome P450 family 2 subfamily D member 6 (CYP2D6) small molecule antagonists: luciferase biochemical (cell-free) qHTS assay (AID 1645840; active = well fitted curve in the direction sought with a large enough effect in the repeat runs; an effect the other way counts as inactive or inconclusive; note: nearly all actives have a fitted effect of over 55% in size; note: potency is the fitted concentration of half-maximal effect; for activity change, negative = inhibition: % is set by controls: 0 for no effect and ±100 for the full control effect). The procedure, abridged: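 P450-Glo CYP2D6 system: proluciferin substrate converted by enzyme to luciferin, read by luminescence proportional to activity. Enzyme-substrate mix with compound 10 min at room temperature, then NADPH regeneration 1 h before detection reagent.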

In experiment [9] the target is Cytochrome P450 2C9 (Homo sapiens) (UniProt P11712). The experiment is described as follows: Cytochrome P450 family 2 subfamily C member 9 (CYP2C9) small molecule antagonists: luciferase biochemical (cell-free) qHTS assay (AID 1645842; active = well fitted curve in the direction sought with a large enough effect in the repeat runs; an effect the other way counts as inactive or inconclusive; note: nearly all actives have a fitted effect of over 55% in size; note: potency is the fitted concentration of half-maximal effect). The method in brief:
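P450-Glo CYP2C9 system: proluciferin substrate with enzyme in mix containing 0.4% BSA, 10 min at room temperature, then NADPH regeneration solution added and incubated 1 h at 37C. Detection reagent stopped reaction; luminescence read after 20 min as RLU.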

The target of another experiment is Papain (Carica papaya) (UniProt P00784). The experiment is described as follows: Primary qHTS assay for inhibitors of the protease papain (AID 1645873).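 Note: papain turnover of Z-FR-AMC read as the AMC fluorescence gain over 10 min; % is set by controls: 0 for no effect and ±100 for the full control effect.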
Sequence of Papain (Carica papaya) (P00784 whole entry, looked up, the tested form may be a part): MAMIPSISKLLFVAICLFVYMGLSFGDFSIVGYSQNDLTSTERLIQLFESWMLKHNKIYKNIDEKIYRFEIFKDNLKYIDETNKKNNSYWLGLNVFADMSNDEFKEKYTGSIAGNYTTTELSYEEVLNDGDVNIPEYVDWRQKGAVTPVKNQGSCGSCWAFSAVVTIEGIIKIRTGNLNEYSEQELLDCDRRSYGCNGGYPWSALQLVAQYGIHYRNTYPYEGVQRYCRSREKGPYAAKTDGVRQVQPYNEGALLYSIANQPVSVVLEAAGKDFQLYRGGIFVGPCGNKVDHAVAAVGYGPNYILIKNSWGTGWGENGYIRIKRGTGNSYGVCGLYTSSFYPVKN
Experiment [10] can be described thus: Primary qHTS for inhibitors of nuclear receptor binding SET domain protein 2 (NSD2) in an isogenic RCH-ACV NSD2 p.E1099K mutant (9B) (AID 1645876). Note: nearly all actives have a fitted effect of over 70% in size.
Experiment [11] can be described thus: Primary qHTS for inhibitors of nuclear receptor binding SET domain protein 2 (NSD2) in an RCH-ACV wild type WT cells (2C) (AID 1645877). Note: nearly all actives have a fitted effect of over 70% in size. Note: potency is the fitted concentration of half-maximal effect.
Experiment [12] concerns the target Catechol O-methyltransferase (Homo sapiens) (UniProt P21964). The experiment is described as follows: Confirmatory Screen for Target Class Profiling of Small Molecule Inhibitors of Methyltransferases (AID 1745852; calls by dose curve). The note with it: MTase-Glo luminescence, SAH detection, recombinant enzyme; measured here: COMT max response; stronger effect = lower value.
For experiment [13], the target named is Guanidinoacetate N-methyltransferase (Homo sapiens) (UniProt Q14353). The description is as above. The note with it: MTase-Glo luminescence, SAH detection, recombinant enzyme; at 57.3 µM (top of the series).
For experiment [14], the target named is Nicotinamide N-methyltransferase (Homo sapiens) (UniProt P40261). The description is as above. The note with it: MTase-Glo luminescence, SAH detection, recombinant enzyme; measured here: NNMT max response; stronger effect = lower value.
Sequence of Nicotinamide N-methyltransferase (Homo sapiens) (P40261 whole entry, looked up): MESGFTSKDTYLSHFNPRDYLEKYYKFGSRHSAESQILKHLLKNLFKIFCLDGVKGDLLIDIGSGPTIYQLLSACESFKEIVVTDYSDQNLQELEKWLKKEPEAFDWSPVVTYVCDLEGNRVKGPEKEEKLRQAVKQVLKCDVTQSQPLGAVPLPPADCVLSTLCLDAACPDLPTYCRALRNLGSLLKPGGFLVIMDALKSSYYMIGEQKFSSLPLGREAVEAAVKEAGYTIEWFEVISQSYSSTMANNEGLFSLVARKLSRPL
The target in experiment [15] is Phenylethanolamine N-methyltransferase (Homo sapiens) (UniProt P11086). Described as above. The note with it: MTase-Glo luminescence, SAH detection, recombinant enzyme; measured here: PNMT max response; stronger effect = lower value.
Sequence of Phenylethanolamine N-methyltransferase (Homo sapiens) (P11086 whole entry, looked up): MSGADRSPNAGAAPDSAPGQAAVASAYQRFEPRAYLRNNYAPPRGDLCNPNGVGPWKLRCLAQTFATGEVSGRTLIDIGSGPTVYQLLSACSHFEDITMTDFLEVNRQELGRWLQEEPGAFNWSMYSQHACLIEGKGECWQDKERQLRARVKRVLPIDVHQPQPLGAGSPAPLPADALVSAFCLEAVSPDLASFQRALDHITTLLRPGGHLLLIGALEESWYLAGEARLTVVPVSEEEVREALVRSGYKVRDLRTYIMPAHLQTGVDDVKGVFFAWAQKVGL

This is an account of results in PubChem BioAssay (NCATS).

Inconclusive results are not listed. Calls of active or inactive are those of the source. Unless noted, calls come from the whole dose curve; as a rule, active = well fitted curve in the direction sought with a large enough effect; inconclusive = small, poorly fitted or top-dose-only effect, or another doubt; inactive = no such curve, though single readings can be large; an effect the other way counts as inactive or inconclusive.

Sequence of Cytochrome P450 2D6 (Homo sapiens) (P10635 whole entry, looked up): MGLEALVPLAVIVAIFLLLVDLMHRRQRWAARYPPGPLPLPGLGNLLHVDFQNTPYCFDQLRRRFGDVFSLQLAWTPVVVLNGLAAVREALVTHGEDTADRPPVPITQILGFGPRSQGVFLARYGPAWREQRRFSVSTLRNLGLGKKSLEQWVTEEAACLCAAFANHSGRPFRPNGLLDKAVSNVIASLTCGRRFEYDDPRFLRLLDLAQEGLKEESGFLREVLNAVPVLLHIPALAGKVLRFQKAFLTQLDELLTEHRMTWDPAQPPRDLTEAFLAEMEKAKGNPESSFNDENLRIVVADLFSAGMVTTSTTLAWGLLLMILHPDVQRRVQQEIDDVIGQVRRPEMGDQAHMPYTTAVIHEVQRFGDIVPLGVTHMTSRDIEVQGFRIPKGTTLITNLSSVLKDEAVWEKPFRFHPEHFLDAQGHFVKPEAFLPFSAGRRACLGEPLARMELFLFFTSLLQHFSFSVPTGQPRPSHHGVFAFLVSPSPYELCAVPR
Sequence of Catechol O-methyltransferase (Homo sapiens) (P21964 whole entry, looked up): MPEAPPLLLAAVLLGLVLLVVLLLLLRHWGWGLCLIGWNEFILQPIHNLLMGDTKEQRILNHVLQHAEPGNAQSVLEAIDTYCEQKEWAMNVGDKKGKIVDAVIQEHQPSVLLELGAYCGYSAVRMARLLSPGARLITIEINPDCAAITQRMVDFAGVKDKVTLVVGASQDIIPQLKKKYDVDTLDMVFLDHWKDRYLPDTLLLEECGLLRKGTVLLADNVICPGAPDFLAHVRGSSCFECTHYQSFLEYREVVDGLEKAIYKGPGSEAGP
Sequence of Cytochrome P450 2C9 (Homo sapiens) (P11712 whole entry, looked up): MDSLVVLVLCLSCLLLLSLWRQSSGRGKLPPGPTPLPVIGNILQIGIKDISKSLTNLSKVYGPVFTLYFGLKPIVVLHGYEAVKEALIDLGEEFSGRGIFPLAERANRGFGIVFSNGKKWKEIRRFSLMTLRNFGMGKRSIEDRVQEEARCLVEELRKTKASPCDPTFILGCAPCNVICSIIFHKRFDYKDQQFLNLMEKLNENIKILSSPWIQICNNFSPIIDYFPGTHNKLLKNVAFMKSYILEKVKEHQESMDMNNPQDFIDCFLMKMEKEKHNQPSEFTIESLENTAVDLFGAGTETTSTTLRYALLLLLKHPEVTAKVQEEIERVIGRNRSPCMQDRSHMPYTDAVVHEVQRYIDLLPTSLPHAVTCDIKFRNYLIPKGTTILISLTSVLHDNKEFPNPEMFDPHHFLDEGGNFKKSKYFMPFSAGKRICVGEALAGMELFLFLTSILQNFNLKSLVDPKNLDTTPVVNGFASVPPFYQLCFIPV

With `Cc1nc2sccn2c(=O)c1CCN1CCC(=C(c2ccc(F)cc2)c2ccc(F)cc2)CC1`, the outcome in experiment [1] was “inactive”. Also, the Potency entry in experiment [2] and in experiment [3] was “inactive” in each case. Besides, the Potency in [4] is 44.1 µM (active).

On to `CC(=O)Nc1nnc(S(N)(=O)=O)s1`, for which, in [5], the outcome was “inactive”.

As for `OCCN1CCN(CCCN2c3ccccc3C=Cc3ccccc32)CC1`, the outcome in experiment [5] was “inactive”.

With `CCOC(=O)C1=C(C)NC(C)=C(C(=O)OC)C1c1cccc([N+](=O)[O-])c1` (centres undefined), the Potency result (in experiment [6]; in experiment [7]; with Papain (Carica papaya); in [2]) was “inactive” in each case. The results for the Potency in experiment [8] and in experiment [9] were 13.8 µM (active) and 0.436 µM (active), respectively. The outcome in [1] is “inactive”.

Regarding `CC[N+](C)(C)c1cccc(O)c1`, the Potency result (in experiment [6]; in experiment [7]; in experiment [8]; in [9]; with Papain (Carica papaya); in [10]) was “inactive” in each case. In [11], the Potency entry was “inactive”.

Take `CCCN(CCC)CCc1cccc2c1CC(=O)N2`: the Potency result (in experiment [6]; in experiment [7]; in experiment [9]; with Papain (Carica papaya); in experiment [10]; in experiment [11]) was “inactive” each time. Further, the Potency in experiment [8] was 2.75 µM (active). Moreover, the activity came to 9.88% in experiment [12], 1.36% in [14] and 4.72% in [15]. Besides, in experiment [13], the activity change, negative = inhibition was 6.02%.

As for `NC1=NCC2c3ccccc3Cc3ccccc3N12` (centres undefined), the Potency entry (in experiment [6]; in experiment [7]; in experiment [9]; with Papain (Carica papaya)) was “inactive” in each case. For the same compound, the Potency in experiment [8] was 1.55 µM (active). Also, the activity in [12] is -1.67%; in [14], -14.5%; in experiment [15], -3.06%. For the same compound, in [13], the activity change, negative = inhibition is 4.05%.

With `C[C@]12C=CC(=O)C=C1CC[C@H]1[C@@H]3C[C@@H](O)[C@](O)(C(=O)CO)[C@@]3(C)C[C@H](O)[C@@]12F`, the Potency result (in [6]; in experiment [7]; in experiment [8]; in experiment [9]; with Papain (Carica papaya); in experiment [10]) was “inactive” each time. Also, the Potency in experiment [11] is 1.68 µM (active).

For `CC(C)NNC(=O)c1ccncc1`, the Potency result (in experiment [6]; in experiment [7]; in experiment [8]; in experiment [9]; in the experiment with Papain (Carica papaya); in experiment [10]) was “inactive” throughout. For the same compound, the Potency result in [11] was “inactive”.

As to `CCCN1C[C@H](CSC)C[C@@H]2c3cccc4[nH]cc(c34)C[C@H]21`, the Potency entry (in experiment [6]; in experiment [7]; in experiment [9]; with Papain (Carica papaya); in [10]) was “inactive” throughout. Also, the Potency in experiment [8] was 0.055 µM (active). Besides, the activity was -0.209% in experiment [12], -3.93% in experiment [14] and 0.569% in experiment [15]. In addition, the activity change, negative = inhibition in experiment [13] stood at 5.03%.

For the compound `NC(=O)c1cn(Cc2c(F)cccc2F)nn1`, the Potency entry (in experiment [6]; in experiment [7]; in experiment [8]; in [9]; with Papain (Carica papaya); in experiment [10]) was “inactive” throughout. For the same compound, in [11], the Potency result is “inactive”.

Take `C[N+](C)(C)CCOC(=O)CCC(=O)OCC[N+](C)(C)C`: the Potency result (in experiment [6]; in experiment [7]; in experiment [8]; in experiment [9]; in the experiment with Papain (Carica papaya); in experiment [10]) was “inactive” each time. In addition, the Potency entry in experiment [11] is “inactive”.

Regarding `O=C(CCNNC(=O)c1ccncc1)NCc1ccccc1`, the Potency entry (in experiment [6]; in experiment [7]; in the experiment with Papain (Carica papaya); in experiment [10]; in experiment [11]) was “inactive” each time. The results for the Potency in [8] and in experiment [9] were 15.5 µM (active) and 5.49 µM (active), respectively.

On to `CN1C(=O)CC[C@H]1c1cccnc1`, for which the Potency entry (in experiment [6]; in [7]; in experiment [8]; in [9]; in the experiment with Papain (Carica papaya); in [10]) was “inactive” throughout. Further, the Potency result in experiment [11] was “inactive”.

Regarding `CN(C)C(=O)Oc1ccc[n+](C)c1`, the Potency entry (in [6]; in experiment [7]; in [8]; in experiment [9]; with Papain (Carica papaya); in [10]) was “inactive” each time. Also, in experiment [11], the Potency entry is “inactive”.

As to `Cc1cccc(C)c1NC(=O)C(C)N` (centres undefined), the Potency entry (in experiment [6]; in experiment [7]; in [8]; in [9]; with Papain (Carica papaya); in [2]) was “inactive” in each case. Moreover, the Potency result in experiment [3] and in experiment [4] was “inactive” each time. Besides, in [1], the outcome is “inactive”.

In the case of `Cc1ccc(=O)n(-c2ccccc2)c1`, the Potency result (in [6]; in experiment [7]; in experiment [8]; in experiment [9]; in the experiment with Papain (Carica papaya); in experiment [10]) was “inactive” throughout. Besides, the Potency entry in experiment [11] is “inactive”.

As for `CN(C(=O)CCCOc1ccc2[nH]c(=O)ccc2c1)C1CCCCC1`, the Potency entry (in experiment [6]; in experiment [7]; in [8]; in the experiment with Papain (Carica papaya); in [11]) was “inactive” in each case. Further, the Potency in [9] was 13.8 µM (active).

Turning to `NC/C=C/C(=O)O`, the Potency entry (in experiment [6]; in experiment [7]; in experiment [8]; in [9]; in the experiment with Papain (Carica papaya); in experiment [10]) was “inactive” in each case. Further, in [11], the Potency entry was “inactive”.

As to `CCn1ccnc1CC1COc2ccccc2O1` (centres undefined), the Potency entry (in [6]; in [7]; in [9]; with Papain (Carica papaya); in experiment [10]; in [11]) was “inactive” throughout. For the same compound, the Potency result in [2] and in [3] was “inactive” throughout. In addition, the Potency was 1.74 µM (active) in experiment [8] and 11.1 µM (active) in experiment [4]. For the same compound, in experiment [1], the outcome was “inactive”.

For `NC(N)=N/N=C/c1c(Cl)cccc1Cl`, the Potency result (in experiment [6]; in experiment [7]; in experiment [9]; with Papain (Carica papaya)) was “inactive” throughout. Besides, the Potency in experiment [8] was 9.77 µM (active). For the same compound, the activity in experiment [12] is -0.724%; in [14], -52.2%; in experiment [15], -1.71%. The activity change, negative = inhibition in experiment [13] is 0.25%.

Turning to `c1cnc(N2CCN(Cc3ccc4c(c3)OCO4)CC2)nc1`, the Potency result (in experiment [6]; in experiment [7]; in the experiment with Papain (Carica papaya); in experiment [10]; in experiment [11]) was “inactive” throughout. In addition, the Potency in [8] is 0.871 µM (active); in experiment [9], 11 µM (active).

With `CC(N=C(NC#N)Nc1ccncc1)C(C)(C)C` (centres undefined), the Potency entry (in [6]; in experiment [7]; with Papain (Carica papaya); in experiment [10]; in experiment [11]) was “inactive” throughout. In addition, the Potency is 21.9 µM (active) in experiment [8] and 3.89 µM (active) in experiment [9].

With `CN(C)CC[C@@H](c1ccc(Br)cc1)c1ccccn1`, the Potency entry (in experiment [6]; in [7]; in experiment [9]; with Papain (Carica papaya); in experiment [10]) was “inactive” throughout. Moreover, in [8], the Potency is 4.9 µM (active). The activity in experiment [12] was -5.16%; in [14], -23.7%; in experiment [15] it was 0.473%. The activity change, negative = inhibition in experiment [13] stood at 1.79%.

For the compound `Nc1c2c(nc3ccccc13)CCCC2O` (centres undefined), the Potency entry (in experiment [6]; in experiment [7]; in experiment [9]; in the experiment with Papain (Carica papaya); in [10]; in experiment [11]) was “inactive” in each case. Moreover, the Potency in experiment [8] is 15.5 µM (active).
